This passage reports viability results from PubChem BioAssay.

The viability is a read-out of living cells in per cent, often relative to untreated cells.

The source made the active and inactive calls.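 How the source made its calls: active means normalized viability below 100% at a tested concentration; inactive means the rest.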

One assay is described as follows: drug combination growth inhibition, ovarian cancer – cell-based, oncology-focused library, rucaparib conditional, profiling panel (AID 1508598). The note with it: patient-derived ovarian cancer cells, CellTiter-Glo viability, 144 h; at 0.0195 µM; OCI-C5x cells; with rucaparib 10 µM; stronger effect = lower value; 100% = cells with rucaparib alone. For orientation: In ATP-based viability assays light output follows the ATP content of the culture.
As for `N[C@@H]1CCCN(c2c(/C=C3\SC(=O)NC3=O)cccc2-c2ccccc2)C1`, the viability was 105% (inactive).

Turning to `C[C@@H]1C[C@H]2[C@@H]3CCC4=CC(=O)C=C[C@]4(C)[C@]3(F)[C@H](O)C[C@]2(C)[C@]1(O)C(=O)CO`, the viability was 111% (inactive).

As to `Cc1cc2c(C(=O)NC[C@H](C)c3ccccc3)c(O)c(O)cc2c(O)c1-c1c(C)cc2c(C(=O)NC[C@H](C)c3ccccc3)c(O)c(O)cc2c1O`, the viability was 124% (inactive).

`Nc1nc(F)nc2c1ncn2[C@H]1O[C@H](CO)[C@@H](O)[C@@H]1O`: the viability was 109% (inactive).

Turning to `COc1cccc2c1C(=O)c1c(O)c3c(c(O)c1C2=O)C[C@@](O)(C(=O)CO)C[C@H]3O[C@H]1C[C@H](N)[C@@H](O)[C@H](C)O1`, the viability is 78.4% (active).

In the case of `C=C1/C(=C/C=C2\CCC[C@@]3(C)[C@H]2CC[C@H]3[C@H](C)/C=C/[C@@H](C)C(C)C)C[C@H](O)C[C@@H]1O`, the viability was 103% (inactive).

On to `CO[C@H]1C[C@H]2CC[C@@H](C)[C@@](O)(O2)C(=O)C(=O)N2CCCC[C@H]2C(=O)O[C@H]([C@H](C)C[C@@H]2CC[C@H](OP(C)(C)=O)[C@H](OC)C2)CC(=O)[C@H](C)/C=C(\C)[C@@H](O)[C@@H](OC)C(=O)[C@H](C)C[C@H](C)/C=C/C=C/C=C/1C`, for which the viability is 103% (inactive).

As to `C=CCNC1=C2C[C@@H](C)C[C@H](OC)[C@H](O)[C@@H](C)/C=C(\C)[C@H](OC(N)=O)[C@@H](OC)/C=C\C=C(\C)C(=O)NC(=CC1=O)C2=O`, the viability was 120% (inactive).

As to `CC[C@]1(O)C[C@@H]2CN(CCc3c([nH]c4ccccc34)[C@@](C(=O)OC)(c3cc4c(cc3OC)N(C=O)[C@@H]3C45CCN4CC=C[C@](CC)([C@H]45)[C@H](OC(C)=O)[C@]3(O)C(=O)OC)C2)C1` (stereo partly specified), the viability is 88.9% (active).

For `COc1cccc2c1C(=O)c1c(O)c3c(c(O)c1C2=O)C[C@@](O)(C(C)=O)C[C@H]3O[C@H]1C[C@H](N)[C@H](O)[C@H](C)O1`, the viability was 198% (inactive).

`CCOc1ccc(Cc2cc([C@@H]3O[C@H](CO)[C@@H](O)[C@H](O)[C@@H]3O)ccc2Cl)cc1`: the viability was 117% (inactive).

As to `CC(=O)[C@]1(O)Cc2c(O)c3c(c(O)c2[C@H](O[C@H]2C[C@H](N)[C@H](O)[C@H](C)O2)C1)C(=O)c1ccccc1C3=O`, the viability is 148% (inactive).

`CCC1=CC2CN(C1)Cc1c([nH]c3ccccc13)[C@@](C(=O)OC)(c1cc3c(cc1OC)N(C)[C@H]1[C@@](O)(C(=O)OC)[C@H](OC(C)=O)[C@]4(CC)C=CCN5CC[C@@]31[C@H]54)C2` (stereo partly specified): the viability was 39.2% (active).

As for `CC(=O)O[C@H]1C(=O)[C@@]2(C)C([C@H](OC(=O)c3ccccc3)[C@]3(O)C[C@H](OC(=O)[C@H](O)[C@@H](NC(=O)c4ccccc4)c4ccccc4)C(C)=C1C3(C)C)[C@]1(OC(C)=O)CO[C@@H]1C[C@H]2O` (stereo partly specified), the viability was 37% (active).

On to `CO[C@H]1C[C@H]2CC[C@@H](C)[C@@](O)(O2)C(=O)C(=O)N2CCCC[C@H]2C(=O)O[C@H]([C@H](C)C[C@@H]2CC[C@H](OC(=O)C(C)(CO)CO)[C@H](OC)C2)CC(=O)[C@H](C)/C=C(\C)[C@@H](O)[C@@H](OC)C(=O)[C@H](C)C[C@H](C)/C=C/C=C/C=C/1C`, for which the viability was 93.2% (active).

Take `CO[C@H]1/C=C\C=C(\C)C(=O)NC2=CC(=O)C(NCCN(C)C)=C(C[C@@H](C)C[C@H](OC)[C@H](O)[C@@H](C)/C=C(\C)[C@@H]1OC(N)=O)C2=O`: the viability was 118% (inactive).

On to `CC(C)(C(=O)NCC(F)(F)C(F)(F)F)C(=O)N[C@H]1C(=O)Nc2ccccc2-c2ccccc21`, for which the viability is 110% (inactive).

With `CC1(C)O[C@@H]2C[C@H]3[C@@H]4CCC5=CC(=O)C=C[C@]5(C)[C@]4(F)[C@H](O)C[C@]3(C)[C@@]2(C(=O)CO)O1`, the viability was 105% (inactive).

Staying with this assay, now noted: patient-derived ovarian cancer cells, CellTiter-Glo viability, 144 h; at 0.0195 µM; OCI-C5x cells; without rucaparib; stronger effect = lower value.
In the case of `N[C@@H]1CCCN(c2c(/C=C3\SC(=O)NC3=O)cccc2-c2ccccc2)C1`, the viability was 108% (inactive).

With `C[C@@H]1C[C@H]2[C@@H]3CCC4=CC(=O)C=C[C@]4(C)[C@]3(F)[C@H](O)C[C@]2(C)[C@]1(O)C(=O)CO`, the viability is 117% (inactive).

As for `Cc1cc2c(C(=O)NC[C@H](C)c3ccccc3)c(O)c(O)cc2c(O)c1-c1c(C)cc2c(C(=O)NC[C@H](C)c3ccccc3)c(O)c(O)cc2c1O`, the viability was 116% (inactive).

For the compound `Nc1nc(F)nc2c1ncn2[C@H]1O[C@H](CO)[C@@H](O)[C@@H]1O`, the viability was 116% (inactive).

Regarding `COc1cccc2c1C(=O)c1c(O)c3c(c(O)c1C2=O)C[C@@](O)(C(=O)CO)C[C@H]3O[C@H]1C[C@H](N)[C@@H](O)[C@H](C)O1`, the viability is 75.5% (active).

For `C=C1/C(=C/C=C2\CCC[C@@]3(C)[C@H]2CC[C@H]3[C@H](C)/C=C/[C@@H](C)C(C)C)C[C@H](O)C[C@@H]1O`, the viability is 100% (inactive).

As to `CO[C@H]1C[C@H]2CC[C@@H](C)[C@@](O)(O2)C(=O)C(=O)N2CCCC[C@H]2C(=O)O[C@H]([C@H](C)C[C@@H]2CC[C@H](OP(C)(C)=O)[C@H](OC)C2)CC(=O)[C@H](C)/C=C(\C)[C@@H](O)[C@@H](OC)C(=O)[C@H](C)C[C@H](C)/C=C/C=C/C=C/1C`, the viability is 93.1% (active).

`C=CCNC1=C2C[C@@H](C)C[C@H](OC)[C@H](O)[C@@H](C)/C=C(\C)[C@H](OC(N)=O)[C@@H](OC)/C=C\C=C(\C)C(=O)NC(=CC1=O)C2=O`: the viability was 116% (inactive).

In the case of `CC[C@]1(O)C[C@@H]2CN(CCc3c([nH]c4ccccc34)[C@@](C(=O)OC)(c3cc4c(cc3OC)N(C=O)[C@@H]3C45CCN4CC=C[C@](CC)([C@H]45)[C@H](OC(C)=O)[C@]3(O)C(=O)OC)C2)C1` (stereo partly specified), the viability was 66.1% (active).

With `COc1cccc2c1C(=O)c1c(O)c3c(c(O)c1C2=O)C[C@@](O)(C(C)=O)C[C@H]3O[C@H]1C[C@H](N)[C@H](O)[C@H](C)O1`, the viability is 201% (inactive).

As to `CCOc1ccc(Cc2cc([C@@H]3O[C@H](CO)[C@@H](O)[C@H](O)[C@@H]3O)ccc2Cl)cc1`, the viability was 116% (inactive).

In the case of `CC(=O)[C@]1(O)Cc2c(O)c3c(c(O)c2[C@H](O[C@H]2C[C@H](N)[C@H](O)[C@H](C)O2)C1)C(=O)c1ccccc1C3=O`, the viability is 112% (inactive).

Consider `CCC1=CC2CN(C1)Cc1c([nH]c3ccccc13)[C@@](C(=O)OC)(c1cc3c(cc1OC)N(C)[C@H]1[C@@](O)(C(=O)OC)[C@H](OC(C)=O)[C@]4(CC)C=CCN5CC[C@@]31[C@H]54)C2` (stereo partly specified), for which the viability was 33.7% (active).

For `CC(=O)O[C@H]1C(=O)[C@@]2(C)C([C@H](OC(=O)c3ccccc3)[C@]3(O)C[C@H](OC(=O)[C@H](O)[C@@H](NC(=O)c4ccccc4)c4ccccc4)C(C)=C1C3(C)C)[C@]1(OC(C)=O)CO[C@@H]1C[C@H]2O` (stereo partly specified), the viability is 35.9% (active).

For `CO[C@H]1C[C@H]2CC[C@@H](C)[C@@](O)(O2)C(=O)C(=O)N2CCCC[C@H]2C(=O)O[C@H]([C@H](C)C[C@@H]2CC[C@H](OC(=O)C(C)(CO)CO)[C@H](OC)C2)CC(=O)[C@H](C)/C=C(\C)[C@@H](O)[C@@H](OC)C(=O)[C@H](C)C[C@H](C)/C=C/C=C/C=C/1C`, the viability is 88.2% (active).

Regarding `CO[C@H]1/C=C\C=C(\C)C(=O)NC2=CC(=O)C(NCCN(C)C)=C(C[C@@H](C)C[C@H](OC)[C@H](O)[C@@H](C)/C=C(\C)[C@@H]1OC(N)=O)C2=O`, the viability was 82.9% (active).

For `CC(C)(C(=O)NCC(F)(F)C(F)(F)F)C(=O)N[C@H]1C(=O)Nc2ccccc2-c2ccccc21`, the viability was 117% (inactive).

Regarding `CC1(C)O[C@@H]2C[C@H]3[C@@H]4CCC5=CC(=O)C=C[C@]5(C)[C@]4(F)[C@H](O)C[C@]3(C)[C@@]2(C(=O)CO)O1`, the viability is 122% (inactive).
